Assay outcomes: PubChem, National Center for Advancing Translational Sciences (NCATS)
An excerpt weighted towards active compounds, which were near 7.1% of everything screened.
ATXN viability: cell viability loss in ATXN counter-screen | S2 cells (HEK-293 line with an ATXN2-luciferase reporter) viability, CellTiter-Fluor protease fluorescence, 24 h | Potency, µM (doses to about 56.7 µM), hits mostly cytotoxic | 400,000 compounds, 0.49% hits | AID 651635; further: potency means the concentration at half of the fitted maximal effect; nearly all actives have a fitted effect of over 40% in size
MCF10A rerep: DNA re-replication induction in MCF 10a cells; MCF 10A DNA re-replication, Hoechst nuclear intensity, 48 h; Potency, µM (top dose mostly 46.1 µM), for the others: at the top dose activity, positive = re-replication, hits mostly activators; 350,000 compounds, 2.9% hits; further: potency means the concentration at half of the fitted maximal effect; % of control where 0% means no effect; nearly all actives have a fitted effect of over 50% in size
PINK1 expr mod: modulators of PINK1 expression | PINK1 immunofluorescence, high-content cytometry, 24 h | Potency, µM (highest dose often 76.6 µM), inactives show at the top dose activation (PINK1 increase), actives largely listed as activators | 410,000 compounds, 0.2% hits | AID 624263; active means well fitted activation curve with a large enough effect; inconclusive means small, poorly fitted or top-dose-only effect; cell line not stated here; further: potency means the concentration at half of the fitted maximal effect; % of control where 0% means no effect; nearly all actives have a fitted effect of over 65% in size
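Compound titrations (5 concentrations, 24 h) on a stable cell line; DMSO and CCCP controls. Endpoint: fixed-cell PINK1 immunofluorescence with mitochondrial, cell and nuclear markers, scanned by microplate cytometer.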
IL1B secr inh: inhibitors of inflammasome signaling (IL-1 beta secretion); THP-1 LPS/ATP IL-1B secretion, AlphaLISA, 16 h; hits give low values; activity change, % at 57.5 µM; 360,000 compounds, 4.7% hits; in the data active means activity change below about -50%; inconclusive means mostly about -30% to -49%; further: on the % scale 0 is the no-effect control and ±100 the full control effect
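THP-1 cells pretreated 1 hr with compounds (up to 57.5 uM final), then stimulated with LPS (250 ng/mL final) plus ATP (1.25 mM final); secreted IL-1B measured by AlphaLISA after 16 hr, decreased signal indicating inhibition.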
SW480 rerep: induces DNA re-replication in SW480 colon adenocarcinoma cells | SW480 DNA re-replication, Hoechst DNA content imaging, 48 h | Potency, µM (top dose mostly 46.1 µM), without a hit: at the top dose re-replication activation, usual class: activators | 340,000 compounds, 1.8% hits; further: potency means the concentration at half of the fitted maximal effect; % of control where 0% means no effect; nearly all actives have a fitted effect of over 55% in size
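250 cells/well; 23 nL cpd via pin tool; 48 hr, 37 C, 5% CO2; Hoechst 40 min; imager read of total nuclear intensity, ex 405/em 500-530 nm.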
ATXN2 expr inh: reduces ATXN2 reporter expression in HEK-293 cells. Potency, µM (doses to about 57 µM), for inactives: at the highest dose activity change, negative = inhibition, hits mostly inhibitors. AID 1745845. HEK-293 ATXN2-luciferase reporter, luminescence, 24 h. 360,000 compounds, 0.72% hits; further: potency means the concentration at half of the fitted maximal effect; on the % scale 0 is the no-effect control and ±100 the full control effect; nearly all actives have a fitted effect of over 55% in size
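ATXN2-luciferase reporter cells (luciferase flanked by upstream and downstream ATXN2 gene portions) were treated 24 h at 37 °C with compounds at up to 57 uM. SteadyGlo luminescence gave expression; GF-AFC fluorescence gave viability.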
Active calls of the source: *; i = inactive; ? = inconclusive; . = not tested or not shown; [ ] = remark or other dose. Unless noted, the call rests on the fitted dose curve; in most records, active means well fitted curve in the direction sought with a large enough effect; inconclusive means small, poorly fitted or top-dose-only effect, or another doubt; inactive means no such curve, though single readings can be large; an effect the other way counts as inactive or inconclusive.

SMILES	ATXN viability	MCF10A rerep	PINK1 expr mod	IL1B secr inh	SW480 rerep	ATXN2 expr inh
Cc1ccc(Nc2nc(-c3ccc(O)c(O)c3)cs2)nc1	i	?	-4%	-77*	?	13%
Cc1ccc(C)c(CSc2nnc(-c3cccs3)n2Cc2ccco2)c1	i	21µM*	-5%[38.3 µM]	-8	?	-28%
Cn1c(=O)c2cc(NC(=O)NCc3ccc(Cl)cc3Cl)ccc2n1Cc1ccccc1	i	.	8%	-60*	.	-10%
N=C1/C(=C\c2ccc(-c3cccc(C(=O)O)c3)o2)C(=O)N=C2SC=C(c3ccccc3)N12	i	3.3µM*	1%	0	8.2µM*	16%
COc1cc(C(=O)NCCOc2cc(C)cc(C)c2)cc(OC)c1OC	i	21µM*	1%	27	7.3µM*	-2%
Cc1cccc(NC(=O)C(C)OC(=O)c2ccccc2NS(=O)(=O)c2cc(C)c(C)c([N+](=O)[O-])c2)c1 (stereo unspecified)	?	15%	20µM*	4	-2%	-22%
c1ccc(OCCNc2nc(NCC3CC3)nc3cc(-c4ccccc4)sc23)cc1	16µM*	.	?	-106*	.	?
O=c1c2ccc(F)cc2sn1-c1ccccc1	20µM*	.	9%	-106*	.	?
COc1ccc(-c2noc(C3CCCN(C(=O)c4ccc(C)cc4)C3)n2)cc1 (stereo unspecified)	i	16%	3%	-70*	19%	-19%
COc1ccc(CN2COc3ccc4c(-c5ccc(OC)cc5)cc(=O)oc4c3C2)cc1	i	.	1%	.	.	-7%
Nc1n[nH]c(N)c1N=Nc1ccc(Cl)cc1Cl	?	21%	5%	-57*	?	18%
O=C(/C=C/c1cccc(O)c1)c1ccc(N2CCOCC2)cc1	?	7%	1%	-94*	?	.
CC(C)c1ccc(NC(=O)C2CCCN(S(=O)(=O)c3ccc(Br)s3)C2)cc1 (stereo unspecified)	?	.	4%	.	.	-20%
CCc1cccc2c(C(=O)CN3C(=O)N(C)C4(CCCCC4)C3=O)c[nH]c12	i	5.2µM*	?	60	-1%	-7%
COc1ccc(OC)c(N2CC(O)(c3ccccc3)[N+]3=C2SCCC3)c1 (stereo unspecified)	.	6%	0%	-51*	-2%	-13%
Cc1nc(-c2ccccc2)nc2[nH]c(=O)n(-c3ccccc3)c(=O)c12	i	-4%	-1%[38.3 µM]	4	-16%	25%
Cc1cc(C)c(Cn2c3ccccc3c3cnn(CC(=O)NCC(C)c4ccccc4)c(=O)c32)c(C)c1 (stereo unspecified)	i	.	0%	.	.	10%
COc1ccc(NC(C)=O)cc1NC(=O)C1(c2cccs2)CCOCC1	i	.	-1%	.	.	8%
Cc1ccc2oc(=O)c(S(=O)(=O)c3ccc(F)cc3)cc2c1	.	.	4%	.	.	-3%
COc1ccc(-c2nn(C)c3sc(C(=O)N4CCN(c5cccc(Cl)c5)CC4)cc23)cc1OC	?	.	0%	.	.	4%
COc1cc(OC)c(-c2cc(C(=O)NCc3ccc(F)cc3)c3c(-c4ccccc4)[nH]nc3n2)cc1OC	.	.	17%	.	.	?
Cc1cnc(-n2ncc(C(=O)NCc3cccnc3)c2C)nc1-c1ccc(F)cc1	?	.	1%	.	.	.
O=C(Cc1nnc(NC(=O)Nc2ccccc2)s1)Nc1ccccc1	i	0%	0%	0	-22%	-30%
COC(=O)c1ccc(NC(=O)CC2C(=O)N(c3ccc(F)cc3)C(=O)N2Cc2ccc(OC)cc2)cc1 (stereo unspecified)	.	.	0%	.	.	.
C#C[C@]1(O)CC[C@@H]2[C@H]3CCC4=CCCC[C@@H]4[C@@H]3CC[C@@]21C	.	10µM*	.	.	2%[20.6 µM]	.
Cc1ccc(NC(=O)NCC(c2ccccc2)N(C)C)cc1 (stereo unspecified)	i	3%	0%	-4	-10%	37%
CCCCC1CCC(c2ccc(C(N)=O)cc2)CC1 (stereo unspecified)	i	-6%	0%	0	-7%	.
